The text below walks through data of PubChem BioAssay.

Structures are written as SMILES. The source made the active and inactive calls. Unless noted, no rule for the calls is given here.

The nature of test [1]: anti-His antibody binders, primary screen, artefact control for SMM control protein annotation, biochemical, small-molecule microarray, 635 nm fluorescence (AID 1128).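 Also: score merges feature fluorescence with signal-to-noise for each printed compound spot.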 Conditions: anti-His Alexa647 antibody binding, higher = more signal.
Test [2] deals with Human papillomavirus type 1a E7 protein (residues 1-88). Description: HPV1a E7 small-molecule binders, primary screen, biochemical, small-molecule microarray, residues 1-88, 635 nm (AID 1129). The settings on record: small-molecule microarray binding, fluorescence 635 nm; higher = more signal.
Test [3] deals with Focal adhesion kinase 1 (Homo sapiens) (UniProt Q05397). The test can be described thus: small-molecule microarray binders of FAK, primary screen, biochemical, 635/667 nm fluorescence, BSA, DTT (AID 1130).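 Also: composite of spot emission at 667 nm and signal to noise over triplicate slides.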 The settings on record: PTK2 binding, 635 nm fluorescence, higher = more signal.
The test system of test [4] is Fibrinogen (Alexa647-labelled). The test can be described thus: fibrinogen binders on compound microarrays, profiling panel, artefact control for SMM control-protein annotation, biochemical, small-molecule microarray, 635/667 nm fluorescence (AID 1131).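 Also: z-score merges 667 nm fluorescence with per-spot signal-to-noise over triplicate slides.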 Conditions: fibrinogen-A647 binding fluorescence, higher = more signal.
Test [5] deals with Follistatin (Homo sapiens) (UniProt P19883). The test can be described thus: follistatin binders on small-molecule microarrays, primary screen, biochemical, small-molecule microarray, 635/667 nm fluorescence (AID 1132). The settings on record: FST binding, 635 nm fluorescence, higher = more signal.
Test [6] addresses Fibroblast growth factor 2 (Homo sapiens) (UniProt P09038). The test can be described thus: FGF2 binders on small-molecule microarrays, primary screen, biochemical, small-molecule microarray, 635/667 nm fluorescence (AID 1133). Conditions: small-molecule microarray binding, FGF2, fluorescence 635/667; higher = more signal.
The nature of test [7]: mitochondrial membrane potential change in A549 cells, profiling panel, cell-based, JC-1 fluorescence, basal, 24 h, 100 nL (AID 1138).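 Also: A549 lung adenocarcinoma cells under basal conditions with no added stimulus; test concentration not given here.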 Conditions: higher = more signal.
Another test relates to Lefty1. The test can be described thus: Lefty1 binders on small-molecule microarrays, primary screen, biochemical, small-molecule microarray, 635/667 nm fluorescence (AID 1139). The settings on record: small-molecule microarray binding, fluorescence 635/667; higher = more signal.
Test [8] concerns wheat germ agglutinin (Triticum aestivum), Alexa647-labelled. Description: wheat germ agglutinin binders on compound microarrays, profiling panel, artefact control for SMM control-protein annotation, biochemical, small-molecule microarray, 635/667 nm fluorescence (AID 1140).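 Also: score merges 667 nm feature emission with signal to noise over triplicate slides.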 The settings on record: WGA-A647 binding, 635 nm fluorescence, higher = more signal.
Test [9] deals with Luciferin 4-monooxygenase (Photinus pyralis) (UniProt P08659). The test can be described thus: firefly luciferase enzyme inhibitors, primary screen, biochemical, luminescence, purified enzyme, 2006 set (AID 1141).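 Also: cell-free assay with purified firefly luciferase at 100 ng per well in PBS; test concentration not given here.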 The settings on record: SteadyGlo luminescence, 30 min, higher = more signal, called active from +8 up or from −8 down.
Test [10] concerns Wnt5a (protein binding on small-molecule microarray). The test can be described thus: Wnt5a binders on small-molecule microarray, primary screen, biophysical, 635/667 nm fluorescence (AID 1142).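 Also: fluorescence read at 667 nm with signal to noise per printed feature.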 Conditions: 635 nm fluorescence, higher = more signal.
The nature of test [11]: cell viability in Huh7 cells, primary screen, cytotoxicity control for HCV replication inhibitor project, CellTiter-Glo luminescence, basal, 48 h (AID 1143).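 Also: Huh7 hepatoma cells carrying a hepatitis C replication reporter with no stimulus; test concentration not given here.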 The settings on record: Huh7 HCV replicon, higher = more signal, called active from +8 up or from −8 down.
A short description of test [12]: P. aeruginosa biofilm formation inhibitors, primary screen, PAO1 strain, BacTiter-Glo luminescence, LB-PBS (AID 1144). Conditions: 12 h, higher = more signal.
Test [13] can be described thus: CREB reporter modulators without forskolin, primary screen, cell-based, PC12, CRE-LacZ reporter, unstimulated (AID 1145). Conditions: no forskolin, luminescence, 4.5 h, higher = more signal, called active from +8 up or from −8 down.
Test [14] in a line: CREB reporter modulators under forskolin, primary screen, cell-based, PC12, CRE-LacZ reporter, forskolin-stimulated (AID 1146).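 Also: PC12 cells with 6xCRE LacZ reporter stimulated by forskolin 10 µM; beta-galactosidase reporter signal reflecting CREB driven transcription.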 The settings on record: luminescence, 4.5 h, higher = more signal, called active from +8 up or from −8 down.
Test [15] concerns the target Streptavidin (Streptomyces avidinii) (UniProt P22629). The test can be described thus: streptavidin binders on small-molecule microarray, primary screen, artefact control for SMM compound annotation, biophysical, 635/667 nm fluorescence (AID 1147).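 Also: signal reflects streptavidin binding to arrayed compounds as a control protein.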 Conditions: streptavidin binding, higher = more signal.
The nature of test [16]: small-molecule binders of probe aInhba, primary screen, biochemical, small-molecule microarray, 635/667 nm fluorescence (AID 1148).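 Also: score merges 667nm spot fluorescence with signal-to-noise for antibody binding to printed compounds.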 The settings on record: higher = more signal.
The target in test [17] is Torsin-1A (Homo sapiens) (UniProt O14656). Description: torsin A binders from cell lysate, primary screen, small-molecule microarray, wild-type, 635/667 nm (AID 1149). The settings on record: COS7 hTOR1A-WT lysate, 635 nm fluorescence, higher = more signal.
Test [18] shares this target. The test can be described thus: small-molecule binders of mutant TOR1A in lysate, primary screen, cell lysate, small-molecule microarray, COS7 lysate, 635/667 nm fluorescence (AID 1150).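 Also: score pools 667 nm emission and signal to noise measuring lysate protein binding.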 The settings on record: COS7 hTOR1A mutant lysate, 635 nm fluorescence, higher = more signal.
Test [19] concerns Sonic hedgehog protein (Shh). Description: small-molecule binders of Shh protein, primary screen, biochemical, small-molecule microarray, 635/667 nm fluorescence (AID 1151).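 Also: Shh protein binding to compounds spotted on small-molecule microarray slides; score combines spot fluorescence intensity with signal-to-noise across triplicate slides.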 The settings on record: small-molecule microarray binding, 635 nm fluorescence; higher = more signal.

Torsin-1A (Homo sapiens), sequence (O14656 whole entry, looked up): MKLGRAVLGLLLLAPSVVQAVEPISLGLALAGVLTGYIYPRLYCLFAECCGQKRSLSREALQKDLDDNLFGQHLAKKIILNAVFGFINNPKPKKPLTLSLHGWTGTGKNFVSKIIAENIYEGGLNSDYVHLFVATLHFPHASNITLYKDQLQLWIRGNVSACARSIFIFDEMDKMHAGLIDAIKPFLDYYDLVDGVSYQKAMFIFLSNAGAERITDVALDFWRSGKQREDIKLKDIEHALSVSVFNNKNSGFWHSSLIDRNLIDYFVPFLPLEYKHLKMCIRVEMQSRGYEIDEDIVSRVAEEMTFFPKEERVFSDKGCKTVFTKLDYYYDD
Luciferin 4-monooxygenase (Photinus pyralis), sequence (P08659 whole entry, looked up): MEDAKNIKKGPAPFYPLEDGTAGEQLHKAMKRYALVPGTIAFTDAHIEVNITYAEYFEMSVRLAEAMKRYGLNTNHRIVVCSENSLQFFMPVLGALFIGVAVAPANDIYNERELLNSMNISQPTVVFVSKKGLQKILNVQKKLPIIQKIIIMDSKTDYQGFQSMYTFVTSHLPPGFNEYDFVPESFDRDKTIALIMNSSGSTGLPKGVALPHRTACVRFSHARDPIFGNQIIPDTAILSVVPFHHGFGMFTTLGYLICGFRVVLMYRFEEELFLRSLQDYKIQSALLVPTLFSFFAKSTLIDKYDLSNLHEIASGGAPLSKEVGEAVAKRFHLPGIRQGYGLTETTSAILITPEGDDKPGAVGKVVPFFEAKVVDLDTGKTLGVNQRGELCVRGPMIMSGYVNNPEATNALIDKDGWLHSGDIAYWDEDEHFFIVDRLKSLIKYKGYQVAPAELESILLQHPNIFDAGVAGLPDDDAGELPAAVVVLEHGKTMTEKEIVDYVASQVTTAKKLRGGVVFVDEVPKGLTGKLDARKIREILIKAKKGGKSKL
Follistatin (Homo sapiens), sequence (P19883 whole entry, looked up): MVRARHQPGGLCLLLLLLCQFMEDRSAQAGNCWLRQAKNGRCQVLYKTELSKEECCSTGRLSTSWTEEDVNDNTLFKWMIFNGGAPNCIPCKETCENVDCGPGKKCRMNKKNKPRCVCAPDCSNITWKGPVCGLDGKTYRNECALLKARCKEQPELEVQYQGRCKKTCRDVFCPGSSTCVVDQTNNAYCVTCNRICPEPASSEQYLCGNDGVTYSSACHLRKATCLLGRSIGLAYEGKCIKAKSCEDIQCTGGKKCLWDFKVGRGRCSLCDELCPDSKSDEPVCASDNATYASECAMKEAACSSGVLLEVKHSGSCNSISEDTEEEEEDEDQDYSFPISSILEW
Streptavidin (Streptomyces avidinii), sequence (P22629 whole entry, looked up): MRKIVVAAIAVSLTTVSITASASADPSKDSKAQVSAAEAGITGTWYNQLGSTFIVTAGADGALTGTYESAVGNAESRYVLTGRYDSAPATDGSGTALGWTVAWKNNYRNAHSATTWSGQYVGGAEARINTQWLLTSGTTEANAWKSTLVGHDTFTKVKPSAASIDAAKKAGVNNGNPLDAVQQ
Fibroblast growth factor 2 (Homo sapiens), sequence (P09038 whole entry, looked up): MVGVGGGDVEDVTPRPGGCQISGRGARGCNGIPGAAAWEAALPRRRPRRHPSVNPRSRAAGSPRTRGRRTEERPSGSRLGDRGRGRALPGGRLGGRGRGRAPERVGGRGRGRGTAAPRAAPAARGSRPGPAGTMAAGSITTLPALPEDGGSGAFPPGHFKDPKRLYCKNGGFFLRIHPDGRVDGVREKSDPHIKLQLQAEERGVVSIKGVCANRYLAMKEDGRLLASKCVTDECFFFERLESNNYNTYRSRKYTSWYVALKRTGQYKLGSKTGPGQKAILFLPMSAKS
Focal adhesion kinase 1 (Homo sapiens), sequence (Q05397 whole entry, looked up): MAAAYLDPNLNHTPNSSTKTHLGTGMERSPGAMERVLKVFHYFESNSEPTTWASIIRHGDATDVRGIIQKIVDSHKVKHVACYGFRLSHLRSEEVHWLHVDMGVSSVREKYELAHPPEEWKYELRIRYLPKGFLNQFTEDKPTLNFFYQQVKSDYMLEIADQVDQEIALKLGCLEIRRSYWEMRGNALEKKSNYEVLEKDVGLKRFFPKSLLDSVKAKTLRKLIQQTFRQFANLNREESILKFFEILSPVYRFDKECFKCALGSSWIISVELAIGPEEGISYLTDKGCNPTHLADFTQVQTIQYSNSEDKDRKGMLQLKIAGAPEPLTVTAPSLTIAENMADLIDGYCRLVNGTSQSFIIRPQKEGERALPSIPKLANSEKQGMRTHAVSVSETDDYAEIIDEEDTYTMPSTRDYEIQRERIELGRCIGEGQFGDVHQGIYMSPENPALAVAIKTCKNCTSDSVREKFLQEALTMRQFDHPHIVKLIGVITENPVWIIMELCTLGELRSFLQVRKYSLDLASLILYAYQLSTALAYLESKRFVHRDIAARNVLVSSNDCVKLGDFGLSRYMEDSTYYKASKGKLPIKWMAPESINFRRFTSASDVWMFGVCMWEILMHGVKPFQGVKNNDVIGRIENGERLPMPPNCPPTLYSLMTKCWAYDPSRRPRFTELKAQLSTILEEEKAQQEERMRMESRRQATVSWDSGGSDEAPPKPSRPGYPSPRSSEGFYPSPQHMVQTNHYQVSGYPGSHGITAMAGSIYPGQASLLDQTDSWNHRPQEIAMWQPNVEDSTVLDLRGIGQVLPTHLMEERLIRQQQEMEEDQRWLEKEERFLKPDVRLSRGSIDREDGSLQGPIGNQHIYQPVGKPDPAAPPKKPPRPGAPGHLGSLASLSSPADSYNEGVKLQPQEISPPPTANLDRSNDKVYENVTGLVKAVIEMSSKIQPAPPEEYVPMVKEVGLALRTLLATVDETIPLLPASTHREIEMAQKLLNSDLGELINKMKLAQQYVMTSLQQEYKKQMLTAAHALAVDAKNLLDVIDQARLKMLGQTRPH

In the case of `O=C1NC(=O)C2C1C=CC(C(O)C(c1ccccc1)c1ccccc1)N2Nc1ccc(Cl)cc1Cl` (stereo not given), the composite z-score in test [1] was -0.138; in [2] it was 1.15; in [3] it was 0.682; in [4], 0.852; in [5], 0.896; in test [6], -0.301. The composite z-score in the test with Lefty1 was -0.0329; in test [8], 0.587; in test [10], 0.223; in test [15] it was 1.23; in test [16], 0.102; with Torsin-1A (Homo sapiens) [17], -0.614. In addition, the composite z-score is -0.0412 with Torsin-1A (Homo sapiens) [18] and -0.566 in test [19]. Also, the z-score was -0.815 in test [7]; 0.231 (inactive) in [9]; -1.78 (inactive) in test [11]; -0.548 (inactive) in [12]; -0.14 (inactive) in [13]; 0.253 (inactive) in [14].
Consider `CCOC(=O)[C@H]1CC=C2CC1C(=O)N1CCC[C@@H]1[C@@H]2O[Si](C)(C)C(C)(C)C` (stereo not given in full), for which the composite z-score in [1] was -0.0289; in [2] it was -0.708; in [3], -0.173; in test [4], -0.162; in test [5], -0.878; in test [6], -0.206. The composite z-score was 0.449 with Lefty1; -0.502 in test [8]; -0.395 in test [10]; -1.49 in [15]; -0.238 in test [16]; -0.55 with Torsin-1A (Homo sapiens) [17]. Moreover, the values for the composite z-score (with Torsin-1A (Homo sapiens) [18]; in [19]) were -0.83 and 0.398, respectively. For the same compound, the z-score in test [7] is -0.158; in test [9], 0.367 (inactive); in test [11] it was -6.23 (inactive); in test [12] it was -0.451 (inactive); in [13], -0.776 (inactive); in test [14] it was -0.661 (inactive).
`C=C[C@H](COC(C)=O)N(C(=O)OC(C)(C)C)S(=O)(=O)c1ccc(Br)cc1`: the composite z-score is 1.7 in [1]; 0.851 in test [2]; 0.461 in test [3]; -0.296 in [4]; 0.867 in [5]; 0.433 in test [6]. Besides, the composite z-score with Lefty1 was 0.65; in [8], 0.233; in test [10] it was 0.77; in test [15] it was 0.304; in [16], 0.898; in the test with Torsin-1A (Homo sapiens) [17], 0.446. The figures for the composite z-score (with Torsin-1A (Homo sapiens) [18]; in test [19]) were 0.31 and 0.457, respectively. The z-score is 0.671 in test [7]; -1.57 (inactive) in test [9]; -0.121 (inactive) in test [11]; -0.41 (inactive) in test [12]; 0.652 (inactive) in test [13]; 1.66 (inactive) in test [14].
For `O=C1[C@H]2C=C(Br)[C@H](C[C@@H]2OCCCCO)[C@@]12CO2`, the composite z-score was -0.0684 in [1]; -0.123 in [2]; -0.14 in [3]; -0.0973 in test [4]; 0.324 in test [5]; 0.108 in test [6]. Also, the composite z-score is 0.17 in the test on Lefty1; 0.0889 in test [8]; -0.0251 in [10]; 0.0247 in [15]; 0.104 in test [16]; 0.411 with Torsin-1A (Homo sapiens) [17]. The composite z-score with Torsin-1A (Homo sapiens) [18] is 0.53; in [19], 0.31. Moreover, the z-score is 0.137 in [7]; 0.469 (inactive) in [9]; 0.722 (inactive) in test [11]; 0.56 (inactive) in test [12]; 0.22 (inactive) in [13]; 0.533 (inactive) in [14].
